Test results as given in PubChem BioAssay (Tox21).
Records with an inconclusive call do not appear. The source made the active and inactive calls. Unless noted, the call rests on the fitted dose curve; in most records, active means well fitted curve in the direction sought with a large enough effect in the repeat runs; inconclusive means weak or mixed curves; inactive means no such curve, though single readings can be large; an effect the other way counts as inactive or inconclusive.

Key:
[1] = qHTS assay to identify small molecule agonists of the vitamin D receptor (VDR) signaling pathway - cell viability counter screen (AID 743224); conditions: VDR-bla HEK293T viability, CellTiter-Glo luminescence, 16 h; series mostly up to 62.6 µM; further: nearly all actives have a fitted effect of over 50% in size
Method in brief: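 VDR-bla cell line, quantitative HTS format; 16 h compound incubation (37C, 5% CO2); ATP-based CellTiter-Glo luminescence measured in the reporter assay wells.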

[2] = qHTS assay to identify small molecule antagonists of the vitamin D receptor (VDR) signaling pathway - cell viability counter screen (AID 743225); conditions: VDR-bla HEK293T viability, CellTiter-Glo luminescence, 16 h; series mostly up to 61 µM; further: nearly all actives have a fitted effect of over 50% in size
Method in brief: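 Read-out: CellTiter-Glo luminescence measured 30 min after reagent addition at room temperature. Cells were VDR-bla HEK 293T exposed 16 h at 37C, 5% CO2, to compound with 3 nM final calcitriol agonist.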

[3] = qHTS assay to identify small molecule agonists of the endoplasmic reticulum stress response signaling pathway (AID 1159516; active means well fitted activation curve with a large enough effect in the signal ratio in the repeat runs, not every such curve was filed as active; the % refers to the signal ratio); conditions: ESRE-bla HeLa, ER stress beta-lactamase reporter, 5 h; series mostly up to 61 µM
Method in brief: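 ER stress element reporter (bla) in HeLa. 1,500 cells/well, overnight attachment; 5 hr compound; 2 hr RT substrate; dual-emission fluorescence.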

[4] = qHTS assay to identify small molecule agonists of the endoplasmic reticulum stress response signaling pathway - cell viability counter screen (AID 1159517; calls by dose curve;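 further: HeLa cells carrying an ER stress response element beta-lactamase reporter; nearly all actives have a fitted effect of over 50% in size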); conditions: ESRE-bla HeLa viability, CellTiter-Glo luminescence, 5 h; series mostly up to 61 µM
Method in brief: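 Counter-screen wells were identical to the reporter wells. Cells were plated at 1,500 per well and dosed for 5 hr, then read for luminescence 30 min after CellTiter-Glo addition.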

[5] = qHTS assay to identify small molecule antagonists of the retinoid-related orphan receptor gamma (ROR-gamma) signaling pathway - cell viability counter screen (AID 1159520); conditions: Tet-on RORgamma CHO cells viability, ATP luminescence, 16 h; series mostly up to 92.4 µM; further: nearly all actives have a fitted effect of over 50% in size; further: potency means the concentration at half of the fitted maximal effect
Method in brief: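 Tet-on ROR gamma CHO cells were given compounds for 2 hr, then doxycycline hyclate at 1 uM final, and incubated 16 hr at 37 C. Viability was measured as ATP content by CellTiter-Glo luminescence.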

[6] = qHTS assay to identify small molecule agonists of the AP-1 signaling pathway - cell viability counter screen (AID 1159525; calls by dose curve; further: nearly all actives have a fitted effect of over 55% in size); conditions: ME-180 AP-1-bla cells viability, ATP luminescence, 5 h; series mostly up to 76.8 µM
Method in brief: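 AP-1-bla ME-180 cells in Opti-MEM with 0.5% dialyzed FBS, compound exposure 5 h at 37 C in 15-point titration. Viability read in the same wells as ATP content by CellTiter-Glo luminescence, normalised to tetra-n-octylammonium bromide and DMSO controls.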

[7] = qHTS assay to identify small molecule agonists of the AP-1 signaling pathway (AID 1159526; calls by dose curve); conditions: ME-180 (cervical carcinoma) AP-1-bla reporter, beta-lactamase FRET ratio, 5 h; series mostly up to 76.8 µM
[8] = biological target: Retinoic acid receptor RXR-alpha (Homo sapiens) (UniProt P19793); assay: qHTS assay to identify small molecule agonists of the RXR signaling pathway (AID 1159527; calls by dose curve; further: nearly all actives have a fitted effect of over 35% in size); conditions: HEK293T RXRa-UAS-bla, beta-lactamase ratio, 16 h; series mostly up to 76.8 µM
Method in brief: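 Read-out: beta-lactamase FRET ratio (405 nm excitation, 460 and 530 nm emission) after 2 hr substrate loading at room temperature. Cells were RXR-alpha-UAS-bla HEK 293T treated with compounds for 16 hr in 2% charcoal-stripped FBS medium.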

[9] = qHTS assay to identify small molecule agonists of the RXR signaling pathway - cell viability counter screen (AID 1159529); conditions: RXR-alpha-bla HEK293T viability, CellTiter-Glo, 16 h; series mostly up to 76.8 µM; further: nearly all actives have a fitted effect of over 50% in size
Method in brief: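 HEK 293T RXRa-bla cells, 2% CS-FBS; 5 h settle; cpd 16 h 37 C, 5% CO2; CellTiter-Glo 30 min RT, luminescence. Tetraoctyl ammonium bromide as positive control.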

[10] = qHTS assay to identify small molecule antagonists of the retinoid acid receptor (RAR) signaling pathway - cell viability counter screen (AID 1159551); conditions: C3RL4 cells viability, ATP luminescence (CellTiter-Glo), 6 h; series mostly up to 92.4 µM; further: nearly all actives have a fitted effect of over 35% in size
Method in brief: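 Following overnight attachment, C3RL4 reporter cells received DMSO-dissolved compounds and then retinol (1 uM final). Six hours later at 37 C, ATP content was measured by CellTiter-Glo luminescence.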

[11] = qHTS assay to identify small molecule antagonists of the retinoic acid receptor (RAR) signaling pathway (AID 1159552; further: nearly all actives have a fitted effect of over 50% in size; further: potency means the concentration at half of the fitted maximal effect); conditions: C3RL4 RARE luciferase reporter, retinol-stimulated, 6 h; series mostly up to 92.4 µM
Method in brief: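 Cells of the C3RL4 line were seeded, incubated overnight, then dosed with compounds in DMSO followed immediately by retinol (1 uM final). Six hours later luciferase detection reagent went in; signal was measured after 30 min at RT.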

[12] = qHTS assay to identify small molecule agonists of the retinoic acid receptor (RAR) signaling pathway (AID 1159553); conditions: C3RL4 RARE luciferase reporter, agonist, 6 h; series mostly up to 73.3 µM
Method in brief: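 Cell line C3RL4, RARE luciferase reporter. Treatment: compounds in DMSO, 6 hr, 37 C, 5% CO2, after overnight plating. Detection: luminescence, 30 min RT after reagent.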

Measured: Potency

Retinoic acid receptor RXR-alpha (Homo sapiens), sequence (P19793 whole entry, looked up): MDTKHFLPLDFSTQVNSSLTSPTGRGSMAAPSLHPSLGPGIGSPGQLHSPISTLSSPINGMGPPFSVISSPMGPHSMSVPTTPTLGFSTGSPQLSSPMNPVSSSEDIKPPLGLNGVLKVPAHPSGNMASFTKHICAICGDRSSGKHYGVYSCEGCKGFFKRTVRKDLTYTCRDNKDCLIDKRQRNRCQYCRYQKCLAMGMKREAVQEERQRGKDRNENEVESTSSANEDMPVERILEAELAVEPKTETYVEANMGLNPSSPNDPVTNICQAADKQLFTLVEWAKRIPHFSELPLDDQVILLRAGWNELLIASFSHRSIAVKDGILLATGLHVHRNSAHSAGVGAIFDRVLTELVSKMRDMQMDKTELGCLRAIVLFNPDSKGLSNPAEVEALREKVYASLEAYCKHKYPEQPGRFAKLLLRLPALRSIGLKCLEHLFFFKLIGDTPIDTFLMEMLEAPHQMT

CC1=CC=C(C(C)C)CC1
not listed: [11] | [12]
inactive: all other assays above

CCCCC(CC)COC(=O)COc1ccc(Cl)cc1Cl (centres undefined)
inactive: all assays above

CO[C@@H]1[C@H](OC(=O)/C=C/C=C/C=C/C=C/C(=O)O)CC[C@]2(CO2)[C@H]1[C@@]1(C)O[C@@H]1CC=C(C)C
not listed: [8] | [9] | [11] | [12]
inactive: all other assays above

C=CC(=O)OCCOCCOC(=O)C=C
active: [5] 13.7 µM | [11] 48.8 µM
inactive: [3] | [4]

Cc1cccc(C)c1NC(=O)CN(CC(=O)O)CC(=O)O
not listed: [11] | [12]
inactive: all other assays above

Cc1ccc(N=Nc2c(O)c(C(=O)O)cc3ccccc23)c(S(=O)(=O)O)c1
not listed: [7] | [12]
inactive: all other assays above
